Drawing on PubChem BioAssay (NCI), this text covers growth for 18 compounds.

Compounds without any hit were thinned out: in the full panel of roughly 83,000, 20% have a hit.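 Activity criterion: percent growth below 10, measured after cells in 96-well plates were exposed to a single compound concentration for 48 hours.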 A number with no mark means an inactive call. The source made the active and inactive calls.

Among the test systems are T-47D breast; BT-549 breast; MDA-MB-435 melanoma; MCF7 breast; HCT-116 colon; HCC-2998 colon; KM12 colon.
Common to all, as to test: NCI-60 one-dose screen, 48 h (100 = growth as untreated, 0 = no growth, -100 = all killed)
What all share (conditions): 10 µM unless noted

For the compound `Cc1cc(=O)oc2cc(OCc3nn4c(Nc5nc6ccccc6s5)c(-c5ccccc5)nc4s3)ccc12`, the growth in the test on T-47D breast is 88.1%; in the test with BT-549 breast, 92.6%; in the test with MDA-MB-435 melanoma it was 88.8%; in the test on MCF7 breast, 84.1%; in the test with HCT-116 colon it was 85.4%; in the test with HCC-2998 colon, 98.5%. The growth in the test on KM12 colon was 89.6%.

Take `O=C1/C(=C/c2ccc([N+](=O)[O-])cc2)COc2ccc(O)cc21`: the growth in the test on T-47D breast was 79.4%; in the test on BT-549 breast, 95%; in the test with MDA-MB-435 melanoma, 82.4%; in the test on MCF7 breast it was 5.28% (active); in the test on HCT-116 colon, -5.5% (active); with HCC-2998 colon it was 98.5%. For the same compound, the growth with KM12 colon is 48%.

Take `O=C(O)c1cn(C2CC2)c2cc(N3CCN(Cc4ccc5ccccc5c4O)CC3)c(F)cc2c1=O`: the growth is 30.9% in the test with T-47D breast; -59.1% (active) in the test on BT-549 breast; 33.6% in the test with MDA-MB-435 melanoma; 17% in the test with MCF7 breast; 14.5% in the test with HCT-116 colon; 41.9% with HCC-2998 colon. Besides, in the test on KM12 colon, the growth was 42.4%.

Consider `CC1OC(n2c3ccccc3c3c4c(c5c6ccccc6[nH]c5c32)C(=O)N(CCN2CCCC2)C4=O)CC(O)C1O` (stereo not drawn), for which the growth with T-47D breast was 51.9%; with BT-549 breast, 65.6%; in the test with MDA-MB-435 melanoma, 41.8%; in the test on MCF7 breast it was 9.93% (active); in the test with HCT-116 colon it was 25.8%; with HCC-2998 colon, 22%. In addition, in the test with KM12 colon, the growth was 26.3%.

For `CCc1ccccc1-n1c(-c2ccc(OC)cc2)cc(-c2ccc(OC)cc2)c(C#N)c1=O`, the growth in the test with T-47D breast was 90.6%; with BT-549 breast, 101%; in the test on MDA-MB-435 melanoma, 104%; in the test on MCF7 breast, 93%; in the test with HCT-116 colon, 51.1%; in the test with HCC-2998 colon, 97.1%. In addition, the growth with KM12 colon is 92.5%.

As for `C=C(CBr)[C@@H]1CC[C@]2(C(=O)O)CC[C@]3(C)[C@H](CC[C@@H]4[C@@]5(C)CCC(=O)C(C)(C)[C@@H]5CC[C@]43C)[C@@H]12`, the growth is 67.9% with T-47D breast; 84% in the test with BT-549 breast; 95.6% in the test on MDA-MB-435 melanoma; 78.2% in the test with MCF7 breast; 72.6% in the test with HCT-116 colon; 95.7% in the test with HCC-2998 colon. The growth in the test with KM12 colon is 68.6%.

`CS(=O)(=O)Nc1cc(-c2ccc3ncnc(Nc4ccc5c(cnn5Cc5ccc(F)cc5)c4)c3c2)cnc1Cl`: the growth in the test on T-47D breast was 5.06% (active); in the test with BT-549 breast, 9.27% (active); in the test with MDA-MB-435 melanoma, 45.3%; in the test on MCF7 breast it was 14.4%; with HCT-116 colon, 57%; in the test on HCC-2998 colon, 59.1%. In addition, the growth in the test on KM12 colon is 71.8%.

For `N#CC1=C(N)Oc2c(c(=O)[nH]c3ccc(Cl)cc23)C12C(=O)c1ccccc1C2=O`, the growth was 98.2% in the test with T-47D breast; 89% with BT-549 breast; 92.6% in the test with MDA-MB-435 melanoma; 96.4% in the test on MCF7 breast; 95.7% with HCT-116 colon; 109% in the test with HCC-2998 colon. Further, the growth in the test with KM12 colon is 90.7%.

Turning to `COc1cc2ncnc(Nc3ccc(S(=O)(=O)Nc4cc(C)on4)cc3)c2cc1OCCCN1CCN(c2ccc(F)cc2)CC1`, the growth with T-47D breast was 89.6%; in the test with BT-549 breast, 119%; with MDA-MB-435 melanoma, 105%; in the test on MCF7 breast, 96.8%; in the test on HCT-116 colon, 108%; in the test on HCC-2998 colon, 115%. Besides, the growth in the test on KM12 colon is 107%.

In the case of `CCCCNC(=O)Oc1ccc(/C(=C(/C)Cc2ccc(OC)cc2)c2ccc(OCCN(CC)CC)cc2)cc1`, the growth in the test with T-47D breast is 42.1%; with BT-549 breast it was 87.1%; in the test with MDA-MB-435 melanoma it was 66.8%; in the test with HCT-116 colon it was 42.7%; in the test with HCC-2998 colon, 85.6%; in the test on KM12 colon it was 85.1%.

`C#CCOc1ccc2ncnc(Nc3ccc(NC(=O)C=C)cc3)c2c1`: the growth in the test with T-47D breast was 4.07% (active); in the test on BT-549 breast, -28.7% (active); in the test on MDA-MB-435 melanoma it was -18.9% (active); in the test with MCF7 breast, -10.4% (active); with HCT-116 colon, -79.9% (active); in the test on HCC-2998 colon, 82.2%. Besides, in the test with KM12 colon, the growth was 8.91% (active).

With `COc1ccc(Nc2nnc(-c3ccc(OC)c(OC)c3)o2)cc1`, the growth with T-47D breast is 79.1%; with BT-549 breast it was 61.8%; with MDA-MB-435 melanoma it was 109%; in the test with MCF7 breast, 90.9%; in the test with HCT-116 colon, 77.8%; in the test with HCC-2998 colon, 120%.

On to `O=C(c1ccccc1)c1ccc(C2CCCCC2)cc1`, for which the growth is 85.7% with T-47D breast; 115% in the test on BT-549 breast; 99.8% in the test with MDA-MB-435 melanoma; 95.7% with MCF7 breast; 83.8% with HCT-116 colon; 107% in the test on HCC-2998 colon.

On to `O=C(/C=C/c1ccco1)Nc1ncc(Cc2cccc(C(F)(F)F)c2)s1`, for which the growth in the test with T-47D breast is 21.5%; with BT-549 breast, 8.55% (active); in the test on MDA-MB-435 melanoma, -49.6% (active); in the test on MCF7 breast it was 12.9%; in the test with HCT-116 colon, 7.05% (active); in the test on HCC-2998 colon, 12.2%. Moreover, the growth with KM12 colon was 4.7% (active).

In the case of `COc1ccc(C(O)c2cc3c(N)c(C(=O)Nc4cccc(Br)c4)sc3nc2C)cc1` (stereo not drawn), the growth in the test with T-47D breast was 53.2%; in the test with BT-549 breast, 3.53% (active); in the test on MDA-MB-435 melanoma, -33.4% (active); with MCF7 breast, 9.88% (active); with HCT-116 colon, 6.39% (active); in the test on HCC-2998 colon it was -33.9% (active). Also, the growth in the test with KM12 colon is 0.956% (active).

For `CCOC(=O)c1cc(C(=O)c2cc(OC)c(OC)c(OC)c2)n2ncccc12`, the growth in the test with T-47D breast was 58.5%; with BT-549 breast, 37%; in the test on MDA-MB-435 melanoma it was -57.2% (active); in the test with MCF7 breast, 19.7%; in the test on HCT-116 colon, 11.8%; with HCC-2998 colon it was 28.3%. Besides, the growth in the test with KM12 colon is 20.8%.

Take `COc1c(C(=O)Nc2ccc(C)c(Br)c2)ccc2ccccc12`: the growth was 88.9% with T-47D breast; 101% in the test with BT-549 breast; 31.7% in the test with MDA-MB-435 melanoma; 96% in the test with MCF7 breast; 96.5% with HCT-116 colon; 99.9% with HCC-2998 colon. Also, in the test on KM12 colon, the growth was 81.2%.

With `CCN1C(=O)N(CC)C2C1NN=c1s/c(=C\c3ccccc3F)c(=O)n12` (stereo not drawn), the growth in the test with T-47D breast was 55.2%; in the test on BT-549 breast, 7.28% (active); in the test on MDA-MB-435 melanoma, -37.4% (active); with MCF7 breast it was 15.2%; in the test on HCT-116 colon it was 7.85% (active); with HCC-2998 colon, 12.8%. Also, the growth in the test with KM12 colon was 4.31% (active).
